From PubChem BioAssay (NCI) come the findings set out here.

Compounds without any hit were thinned out: in the full panel of roughly 79,000, 15% have a hit. Values without a mark were called inactive. Calls of active or inactive are those of the source. No stated cut-off is given here; in the data, active means growth inhibition above about 70%; inactive means the rest.

Assay [1] can be described thus: NCI Yeast Anticancer Drug Screen. Data for the rad50 strain (AID 155).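 Further: 0% = growth of vehicle-only cultures of the same strain.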 The note with it: S. cerevisiae rad50 strain growth inhibition, stronger effect = higher value. Summed up:
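Readout: growth inhibition relative to vehicle-treated cultures. Compound exposure was carried out in a genetically defined yeast strain deficient in DNA damage repair.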

Assay [2] is described as follows: NCI Yeast Anticancer Drug Screen. Data for the mec2-1 strain (AID 157). The following applies: S. cerevisiae mec2-1 strain, stronger effect = higher value. Summed up: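 Each compound was tested on mec2-1 yeast, a strain altered in DNA damage repair or cell cycle control. Growth inhibition is reported relative to vehicle.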
Assay [3] in a line: NCI Yeast Anticancer Drug Screen. Data for the sgs1 mgt1 strain (AID 161).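 Further: 0% = growth of cultures given vehicle only.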 The note with it: S. cerevisiae sgs1 mgt1 strain, stronger effect = higher value. Summed up:
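Test agents were incubated with a DNA-repair-mutant yeast strain. Growth was then read and compared against vehicle-treated controls.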

A short description of assay [4]: NCI Yeast Anticancer Drug Screen. Data for the cln2 rad14 strain (AID 165).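 Further: 0% = growth equal to vehicle treated cultures.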 The following applies: S. cerevisiae cln2 rad14 strain, stronger effect = higher value. In short, it runs like this: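 Test compounds were added to cln2 rad14 yeast cultures; inhibition of growth was then determined by comparison with vehicle treatment.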
The nature of assay [5]: NCI Yeast Anticancer Drug Screen. Data for the bub3 strain (AID 167). The note with it: S. cerevisiae bub3 mutant strain, stronger effect = higher value. In short, it runs like this: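 Readout: yeast growth inhibition, expressed relative to vehicle-only wells. The test organism is a mutant strain from a panel with lesions in DNA repair or checkpoint genes.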
Assay [6] is described as follows: NCI Yeast Anticancer Drug Screen. Data for the mlh1 rad18 strain (AID 175). The following applies: S. cerevisiae mlh1 rad18 strain growth inhibition, stronger effect = higher value. In short, it runs like this:
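Inhibition values reflect reduced growth of mutant yeast versus vehicle-treated controls following compound exposure; the mutations affect DNA damage repair.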

Setting [7] is: at 5.0 µM (retest, dose inferred, filed as 0.5).
Setting [8] is: at 50.0 µM (retest, dose inferred, filed as 5.0).

Turning to `COc1ccc(/C=C/c2ccnc3ccccc23)cc1OC`, the growth inhibition in assay [1] (setting [7]) was 17%; in assay [1] (setting [8]), 96% (active); in assay [1] (at 50.0 µM), 86.4% (active); in assay [2] (setting [7]), 2%; in assay [2] (setting [8]), 97% (active); in assay [2] (at 50.0 µM) it was 90.9% (active). The growth inhibition in assay [3] (setting [7]) was 9%; in assay [3] (setting [8]), 98% (active); in assay [3] (at 50.0 µM), 87.9% (active); in assay [4] (setting [7]) it was 6%; in assay [4] (setting [8]) it was 89% (active); in assay [4] (at 50.0 µM), 83.7% (active). Moreover, the growth inhibition in assay [5] (setting [7]) was -8%; in assay [5] (setting [8]), 98% (active); in assay [5] (at 50.0 µM), 82.5% (active); in assay [6] (setting [7]), 11%; in assay [6] (setting [8]) it was 96% (active); in assay [6] (at 50.0 µM), 84.9% (active).
On to `N#Cc1c(-c2ccc(Cl)c(Cl)c2)c(-c2ccc(Cl)c(Cl)c2)nn(CCO)c1=O`, for which the growth inhibition in assay [1] (setting [7]) was 73% (active); in assay [1] (setting [8]), 96% (active); in assay [1] (at 50.0 µM), 97.8% (active); in assay [2] (setting [7]), 44%; in assay [2] (setting [8]), 98% (active); in assay [2] (at 50.0 µM), 97.6% (active). The growth inhibition in assay [3] (setting [7]) is 50%; in assay [3] (setting [8]), 97% (active); in assay [3] (at 50.0 µM) it was 97.5% (active); in assay [4] (setting [7]), 39%; in assay [4] (setting [8]) it was 95% (active); in assay [4] (at 50.0 µM) it was 96.8% (active). Further, the growth inhibition in assay [5] (setting [7]) is 43%; in assay [5] (setting [8]) it was 97% (active); in assay [5] (at 50.0 µM) it was 96.3% (active); in assay [6] (setting [7]), 72% (active); in assay [6] (setting [8]) it was 96% (active); in assay [6] (at 50.0 µM), 97.5% (active).
As for `CCN(CC)CC(O)c1ccc(/C=C/c2ccc(Cl)cc2)cc1` (stereo not given), the growth inhibition in assay [1] (setting [7]) was 12%; in assay [1] (setting [8]) it was 95% (active); in assay [1] (at 50.0 µM), 98.1% (active); in assay [2] (setting [7]) it was 6%; in assay [2] (setting [8]), 97% (active); in assay [2] (at 50.0 µM), 98% (active). In addition, the growth inhibition is 8% in assay [3] (setting [7]); 98% (active) in assay [3] (setting [8]); 58.5% in assay [3] (at 50.0 µM); 12% in assay [4] (setting [7]); 97% (active) in assay [4] (setting [8]); 98.7% (active) in assay [4] (at 50.0 µM). The growth inhibition was 17% in assay [5] (setting [7]); 96% (active) in assay [5] (setting [8]); 98.6% (active) in assay [5] (at 50.0 µM); 15% in assay [6] (setting [7]); 97% (active) in assay [6] (setting [8]); 98.4% (active) in assay [6] (at 50.0 µM).
Consider `COc1ccc(/C=C\Cc2cc3c(cc2OCCO)OCO3)cc1`, for which the growth inhibition in assay [1] (setting [7]) is 3%; in assay [1] (setting [8]), 92% (active); in assay [1] (at 50.0 µM) it was 96.7% (active); in assay [2] (setting [7]), 7%; in assay [2] (setting [8]), 95% (active); in assay [2] (at 50.0 µM), 96.7% (active). Besides, the growth inhibition in assay [3] (setting [7]) is 7%; in assay [3] (setting [8]), 97% (active); in assay [3] (at 50.0 µM) it was 97.8% (active); in assay [4] (setting [7]), 1%; in assay [4] (setting [8]), 82% (active); in assay [4] (at 50.0 µM) it was 69.6%. The growth inhibition in assay [5] (setting [7]) was -1%; in assay [5] (setting [8]) it was 96% (active); in assay [5] (at 50.0 µM) it was 85.6% (active); in assay [6] (setting [7]) it was -2%; in assay [6] (setting [8]), 97% (active); in assay [6] (at 50.0 µM) it was 97.2% (active).
For the molecule `C/C(CCn1[nH]c(=O)ccc1=O)=N\Nc1ccc([N+](=O)[O-])cc1[N+](=O)[O-]`, the growth inhibition in assay [1] (setting [7]) was 44%; in assay [1] (setting [8]), 97% (active); in assay [1] (at 50.0 µM), 67.3%; in assay [2] (setting [7]), 20%; in assay [2] (setting [8]), 98% (active); in assay [2] (at 50.0 µM) it was -0.6%. Besides, the growth inhibition was 27% in assay [3] (setting [7]); 98% (active) in assay [3] (setting [8]); 19.6% in assay [3] (at 50.0 µM); 23% in assay [4] (setting [7]); 81% (active) in assay [4] (setting [8]); 24.4% in assay [4] (at 50.0 µM). Moreover, the growth inhibition in assay [5] (setting [7]) was 32%; in assay [5] (setting [8]) it was 98% (active); in assay [5] (at 50.0 µM), 25.9%; in assay [6] (setting [7]), 45%; in assay [6] (setting [8]) it was 98% (active); in assay [6] (at 50.0 µM), 73.2% (active).
`O=C1C(C(O)(C(F)(F)Cl)C(F)(F)Cl)CCC1C(O)(C(F)(F)Cl)C(F)(F)Cl` (stereo not given): the growth inhibition in assay [1] (setting [7]) was 92% (active); in assay [1] (setting [8]), 99% (active); in assay [1] (at 50.0 µM), 99.8% (active); in assay [2] (setting [7]), 95% (active); in assay [2] (setting [8]), 100% (active); in assay [2] (at 50.0 µM), 99.5% (active). In addition, the growth inhibition was 95% (active) in assay [3] (setting [7]); 99% (active) in assay [3] (setting [8]); 99.8% (active) in assay [3] (at 50.0 µM); 94% (active) in assay [4] (setting [7]); 99% (active) in assay [4] (setting [8]); 99.4% (active) in assay [4] (at 50.0 µM). Moreover, the growth inhibition in assay [5] (setting [7]) is 78% (active); in assay [5] (setting [8]), 99% (active); in assay [5] (at 50.0 µM), 98.1% (active); in assay [6] (setting [7]), 95% (active); in assay [6] (setting [8]) it was 99% (active); in assay [6] (at 50.0 µM) it was 99.5% (active).
`CC(=O)Nc1ccc(/C=N\NC(=O)c2ccco2)cc1`: the growth inhibition in assay [1] (setting [7]) was -5%; in assay [1] (setting [8]), 4%; in assay [1] (at 50.0 µM), -7.6%; in assay [2] (setting [7]) it was -10%; in assay [2] (setting [8]) it was -7%; in assay [2] (at 50.0 µM), -2.6%. For the same molecule, the growth inhibition in assay [3] (setting [7]) is -4%; in assay [3] (setting [8]) it was 5%; in assay [3] (at 50.0 µM), -1.1%; in assay [4] (setting [7]), -13%; in assay [4] (setting [8]) it was 1%; in assay [4] (at 50.0 µM), -3.1%. Also, the growth inhibition in assay [5] (setting [7]) was -8%; in assay [5] (setting [8]) it was -12%; in assay [5] (at 50.0 µM), -8.45%; in assay [6] (setting [7]) it was -2%; in assay [6] (setting [8]) it was -12%; in assay [6] (at 50.0 µM), 0.4%.
Consider `CC12CC(O)C3C(CCC4CCCCC43C)C1CC/C2=N/O` (stereo not given), for which the growth inhibition in assay [1] (setting [7]) was 47%; in assay [1] (setting [8]), -10%; in assay [1] (at 50.0 µM), 86.6% (active); in assay [2] (setting [7]), 45%; in assay [2] (setting [8]), 7%; in assay [2] (at 50.0 µM), 91.2% (active). In addition, the growth inhibition in assay [3] (setting [7]) was 27%; in assay [3] (setting [8]), 1%; in assay [3] (at 50.0 µM), 93.3% (active); in assay [4] (setting [7]), 8%; in assay [4] (setting [8]) it was -6%; in assay [4] (at 50.0 µM), 50.8%. The growth inhibition in assay [5] (setting [7]) is 10%; in assay [5] (setting [8]) it was -5%; in assay [5] (at 50.0 µM), 93.9% (active); in assay [6] (setting [7]) it was 52%; in assay [6] (setting [8]), 5%; in assay [6] (at 50.0 µM), 94.6% (active).
With `CCCCCCCCCCCCCCCCCC(=O)OC(C)CCC1CCCO1` (stereo not given), the growth inhibition is 4% in assay [1] (setting [7]); -6% in assay [1] (setting [8]); 26.4% in assay [1] (at 50.0 µM); 1% in assay [2] (setting [7]); 0% in assay [2] (setting [8]); 12.8% in assay [2] (at 50.0 µM). The growth inhibition was 5% in assay [3] (setting [7]); 11% in assay [3] (setting [8]); 5.9% in assay [3] (at 50.0 µM); 5% in assay [4] (setting [7]); 3% in assay [4] (setting [8]); 0.1% in assay [4] (at 50.0 µM). In addition, the growth inhibition in assay [5] (setting [7]) was 1%; in assay [5] (setting [8]), -2%; in assay [5] (at 50.0 µM), -5.95%; in assay [6] (setting [7]) it was 1%; in assay [6] (setting [8]), -58%; in assay [6] (at 50.0 µM), 13%.
For the molecule `CC(=O)C1(O)C(Br)CC2C3CC=C4CC(O)CCC4(C)C3CCC21C` (stereo not given), the growth inhibition in assay [1] (setting [7]) is 43%; in assay [1] (setting [8]) it was 98% (active); in assay [1] (at 50.0 µM), 90.3% (active); in assay [2] (setting [7]), 37%; in assay [2] (setting [8]) it was 99% (active); in assay [2] (at 50.0 µM), 79.5% (active). The growth inhibition in assay [3] (setting [7]) was 46%; in assay [3] (setting [8]) it was 98% (active); in assay [3] (at 50.0 µM) it was 86.4% (active); in assay [4] (setting [7]) it was 37%; in assay [4] (setting [8]), 98% (active); in assay [4] (at 50.0 µM), 87.9% (active). In addition, the growth inhibition is 49% in assay [5] (setting [7]); 98% (active) in assay [5] (setting [8]); 85% (active) in assay [5] (at 50.0 µM); 53% in assay [6] (setting [7]); 98% (active) in assay [6] (setting [8]); 83.8% (active) in assay [6] (at 50.0 µM).
